Laboratory results taken from PubChem BioAssay (NCI).
The panel holds about 83,000 compounds, 20% with a hit somewhere; the sample as a whole holds those more often.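 Step 1: grow cells in 96-well plates. Step 2: add test compound at a single concentration. Step 3: incubate 48 h. Step 4: record percent growth.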 Values without a mark were called inactive. The source made the active and inactive calls. Rule for the calls: active = growth percent below 10; inactive = the rest.

system: MDA-MB-231 breast; test: NCI-60 one-dose screen, 48 h (100 = growth as untreated, 0 = no growth, -100 = all killed); conditions: 10 µM unless noted

| Compound | growth |
| --- | --- |
| O=C1NN(C(=O)c2ccc(O)cc2)C(c2ccccc2)=N/C1=C\c1cn(-c2ccccc2)nc1-c1ccccc1 | 106% |
| COC(=O)/C(=C\c1ccc(OC)cc1)C(=O)N1c2ccccc2Sc2ccccc21 | 54.2% |
| COc1ccc(Oc2nc(Nc3ccc(N4CCOCC4)nc3)ncc2NC(=O)c2cc(OC)cc(OC)c2)cc1 | 81.9% |
| NC(=O)c1c(NC(=O)c2ccc(C(F)(F)F)cc2Cl)sc2c1CCC(=O)C2 | -55.3% (active) |
| O=C(NCCOCCOCCOCCNC(=O)c1cc2c(o1)C(=O)c1ccccc1C2=O)NC12CC3CC(CC(C3)C1)C2 | 18.5% |
| COC(=O)c1ccc(CSc2nnc(-c3ccncc3)o2)cc1 | 106% |
| CCCc1nc2ccccn2c1Nc1ccc(C(=O)NO)cc1 | 111% |
| Fc1ccc(Nc2ccc3cc(OCCCN4CCOCC4)ccc3n2)cc1F | -40.9% (active) |
| C=C1c2c(C)nn(-c3ccc(S(N)(=O)=O)cc3)c2N(C)C23CC1C1(C)c4c(C)nn(-c5ccc(S(N)(=O)=O)cc5)c4N(C)C(C)(CC12)C3 (stereo unspecified) | 39.6% |
| C=C1c2c(C)nn(-c3ccc(NC(C)=O)cc3)c2N(C)C23CC1C1(C)c4c(C)nn(-c5ccc(NC(C)=O)cc5)c4N(C)C(C)(CC12)C3 (stereo unspecified) | 48.4% |
| C[C@@H]1CC[C@@H]2[C@@H]1[C@H](OC(=O)c1ccc3ccccc3c1)[C@]1(C3CCCCC3)C[C@@H](OC(=O)CO)[C@@]2(C)O1 | 63.1% |
| CC(C)(C)c1ccc(C(=O)Nc2sc3c(c2C(N)=O)CCC(=O)C3)cc1 | -59.5% (active) |
| N=c1ccn2c(n1)OC1C(O)C(CO)OC12 (stereo unspecified) | 91.7% |
| NC(=Nc1ccc(N)cc1)C(N)=Nc1ccc(N)cc1 | 93.5% |
| COc1ccc(/C=C(\C#N)n2nnc3cc(F)c(F)cc32)c(OC)c1OC | 61.7% |
| C=C1c2c(C)nn(-c3ccc(O)cc3)c2N(C)C23C[C@@H]1C1(C)c4c(C)nn(-c5ccc(O)cc5)c4N(C)C(C)(C[C@H]12)C3 (stereo partly specified) | 14.8% |
| CSc1ccc(Cl)c(C(=O)Nc2sccc2C(N)=O)c1 | 99% |
| C=C1c2c(C)nn(-c3ccc(N)cc3)c2N(C)C23CC1C1(C)c4c(C)nn(-c5ccc(N)cc5)c4N(C)C(C)(CC12)C3 (stereo unspecified) | 89.2% |
| CC(=O)Nc1ccc2c(c1)Cc1c(F)cccc1-2 | 101% |
| C=C(C)[C@@H]1CC[C@]2(CNCCO)CC[C@]3(C)[C@H](CC[C@@H]4[C@@]5(C)CCC(N)[C@@](C)(CO)[C@@H]5CC[C@]43C)[C@@H]12 (stereo partly specified) | -68.4% (active) |
| Cc1cnc(Nc2ccc(OCCN3CCCC3)cc2)nc1NCc1ccco1 | 55.6% |
| Cc1cc(N(CCCNc2ccnc3cc(Cl)ccc23)Cc2ccccn2)nc(N2CCOCC2)n1 | 95.2% |
| C=C(CNCCc1ccc(O)cc1)[C@@H]1CC[C@]2(COC3CCCCO3)CC[C@]3(C)[C@H](CC[C@@H]4[C@@]5(C)CCC(N)C(C)(C)[C@@H]5CC[C@]43C)[C@@H]12 (stereo partly specified) | -92.2% (active) |
| Clc1ccc2c(NCCCN3CCN(c4nc(-n5ccnc5)nc5ccccc45)CC3)ccnc2c1 | 8.95% (active) |
| Cn1c(NCCc2ccc(O)c(O)c2)nc2c1c(=O)n(Cc1ccc(Cl)cc1)c(=O)n2C | 52.3% |
| CCN(CC)N=Nc1nn(C(=O)Nc2ccc(Cc3ccccc3)cc2)c2ccc(Cl)cc12 | 102% |
| COC(=O)c1ccc2oc(NC(=O)c3ccc(N4CCOCC4)c([N+](=O)[O-])c3)nc2c1 | 100% |

system: RXF 393 renal; test: as above; conditions: 10 µM unless noted

| Compound | growth |
| --- | --- |
| OCCCCc1nccc2c1[nH]c1ccccc12 | 65.7% |
| CCCn1nc(-c2ccccc2)c2c(-c3ccccc3)onc2c1=O | 90.2% |
| Cc1cc(N(CCCNc2ccnc3cc(Cl)ccc23)Cc2ccccn2)nc(N2CCCC2)n1 | 54.9% |
| C=C(C)[C@@H]1CC[C@]2(CN)CC[C@]3(C)[C@H](CC[C@@H]4[C@@]5(C)CCC(N)[C@@](C)(CO)[C@@H]5CC[C@]43C)[C@@H]12 (stereo partly specified) | 58.4% |
| COc1ccc(-n2ncn(CCCCCCn3cnn(-c4ccc(OC)cc4)c3=O)c2=O)cc1 | 98.2% |
| O=C(NC1CCOCC1)c1ccc2c(c1)CN(c1ncc(Cc3cccc(-n4cccn4)c3)s1)CC2 | 73.7% |
| C=C(CNCCc1ccc(O)cc1)[C@@H]1CC[C@]2(COC3CCCCO3)CC[C@]3(C)[C@H](CC[C@@H]4[C@@]5(C)CCC(NCCO)C(C)(C)[C@@H]5CC[C@]43C)[C@@H]12 (stereo partly specified) | -88.9% (active) |
| Cc1c(C(=O)O[C@H]2[C@@H]3[C@H](C)CC[C@H]3[C@]3(C)O[C@@]2(C2CCCCC2)C[C@H]3OC(=O)CO)ccc2ccccc12 | -31.7% (active) |
| COc1ccc(Oc2nc(Nc3ccc(N4CCCCC4)nc3)ncc2NC(=O)c2cc(OC)cc(OC)c2)cc1 | 41% |
| O=C(Oc1ccc[nH]c1=O)c1cc([N+](=O)[O-])cc([N+](=O)[O-])c1 | 83.3% |
| Cc1cc(N2CCCCC2)nc(N(CCNc2ccnc3cc(Cl)ccc23)Cc2ccccn2)n1 | 30.7% |
| CCCCOc1ccc(NC(=O)n2nc(N=NN(C)C)c3ccc(Cl)cc32)cc1 | 112% |
| O=C1NN(C(=O)c2ccc(O)cc2)C(c2ccccc2)=N/C1=C\c1cn(-c2ccccc2)nc1-c1ccccc1 | 107% |
| COC(=O)/C(=C\c1ccc(OC)cc1)C(=O)N1c2ccccc2Sc2ccccc21 | 47.7% |
| COc1ccc(Oc2nc(Nc3ccc(N4CCOCC4)nc3)ncc2NC(=O)c2cc(OC)cc(OC)c2)cc1 | 58.6% |
| NC(=O)c1c(NC(=O)c2ccc(C(F)(F)F)cc2Cl)sc2c1CCC(=O)C2 | -39% (active) |
| O=C(NCCOCCOCCOCCNC(=O)c1cc2c(o1)C(=O)c1ccccc1C2=O)NC12CC3CC(CC(C3)C1)C2 | -52.9% (active) |
| COC(=O)c1ccc(CSc2nnc(-c3ccncc3)o2)cc1 | 122% |
| CCCc1nc2ccccn2c1Nc1ccc(C(=O)NO)cc1 | 96% |
| Fc1ccc(Nc2ccc3cc(OCCCN4CCOCC4)ccc3n2)cc1F | 61.1% |

| Compound | growth |
| --- | --- |
| C=C1c2c(C)nn(-c3ccc(S(N)(=O)=O)cc3)c2N(C)C23CC1C1(C)c4c(C)nn(-c5ccc(S(N)(=O)=O)cc5)c4N(C)C(C)(CC12)C3 (stereo unspecified) | 33.3% |
| C=C1c2c(C)nn(-c3ccc(NC(C)=O)cc3)c2N(C)C23CC1C1(C)c4c(C)nn(-c5ccc(NC(C)=O)cc5)c4N(C)C(C)(CC12)C3 (stereo unspecified) | 29.9% |
| C[C@@H]1CC[C@@H]2[C@@H]1[C@H](OC(=O)c1ccc3ccccc3c1)[C@]1(C3CCCCC3)C[C@@H](OC(=O)CO)[C@@]2(C)O1 | 8.34% (active) |
| CC(C)(C)c1ccc(C(=O)Nc2sc3c(c2C(N)=O)CCC(=O)C3)cc1 | -22.4% (active) |
| N=c1ccn2c(n1)OC1C(O)C(CO)OC12 (stereo unspecified) | 28.7% |
| NC(=Nc1ccc(N)cc1)C(N)=Nc1ccc(N)cc1 | 84.1% |
| COc1ccc(/C=C(\C#N)n2nnc3cc(F)c(F)cc32)c(OC)c1OC | 41.1% |
| C=C1c2c(C)nn(-c3ccc(O)cc3)c2N(C)C23C[C@@H]1C1(C)c4c(C)nn(-c5ccc(O)cc5)c4N(C)C(C)(C[C@H]12)C3 (stereo partly specified) | 19.9% |
| CSc1ccc(Cl)c(C(=O)Nc2sccc2C(N)=O)c1 | 60.2% |
| C=C1c2c(C)nn(-c3ccc(N)cc3)c2N(C)C23CC1C1(C)c4c(C)nn(-c5ccc(N)cc5)c4N(C)C(C)(CC12)C3 (stereo unspecified) | 71.7% |
| CC(=O)Nc1ccc2c(c1)Cc1c(F)cccc1-2 | 99% |
| C=C(C)[C@@H]1CC[C@]2(CNCCO)CC[C@]3(C)[C@H](CC[C@@H]4[C@@]5(C)CCC(N)[C@@](C)(CO)[C@@H]5CC[C@]43C)[C@@H]12 (stereo partly specified) | 30.2% |
| Cc1cnc(Nc2ccc(OCCN3CCCC3)cc2)nc1NCc1ccco1 | 48% |
| Cc1cc(N(CCCNc2ccnc3cc(Cl)ccc23)Cc2ccccn2)nc(N2CCOCC2)n1 | 77.3% |
| C=C(CNCCc1ccc(O)cc1)[C@@H]1CC[C@]2(COC3CCCCO3)CC[C@]3(C)[C@H](CC[C@@H]4[C@@]5(C)CCC(N)C(C)(C)[C@@H]5CC[C@]43C)[C@@H]12 (stereo partly specified) | -83.9% (active) |
| Clc1ccc2c(NCCCN3CCN(c4nc(-n5ccnc5)nc5ccccc45)CC3)ccnc2c1 | 37.1% |
| Cn1c(NCCc2ccc(O)c(O)c2)nc2c1c(=O)n(Cc1ccc(Cl)cc1)c(=O)n2C | 73.2% |
| CCN(CC)N=Nc1nn(C(=O)Nc2ccc(Cc3ccccc3)cc2)c2ccc(Cl)cc12 | 116% |
| COC(=O)c1ccc2oc(NC(=O)c3ccc(N4CCOCC4)c([N+](=O)[O-])c3)nc2c1 | 119% |
